Test results from the supplement of paper PMC8728848.
This is one part of a sample in which the strongest signals are shown more often than they occur.

Experiments:
Assay in all cases: glycan array binding signal (z-score within array); higher = stronger binding
Settings in all cases: glycan notation: IUPAC condensed, linker removed
[1] = target: Fuc(a1-2)Gal(b1-3)GlcNAc(b1-2)Man(a1-3)[Fuc(a1-2)Gal(b1-3)GlcNAc(b1-2)Man(a1-6)]Man(b1-4)GlcNAc(b1-4)[Fuc(a1-6)]GlcNAc
Method in brief: (§1)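 From the Consortium for Functional Glycomics database, 3228 arrays were curated, keeping only those whose protein sequence was available. Binding is given as a within-array Z-score averaged across arrays sharing a protein sequence and across linkers. Negative Z-scores can be read as non-binding.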

[2] = target: Fuc(a1-2)Gal(b1-3)GlcNAc(b1-3)[Gal(b1-4)GlcNAc(b1-6)]Gal(b1-4)Glc
Method in brief: as §1

[3] = target: Fuc(a1-2)Gal(b1-3)[Fuc(a1-4)]GlcNAc
Method in brief: as §1

[4] = target: Fuc(a1-2)Gal(b1-3)[Fuc(a1-4)]GlcNAc(b1-2)Man(a1-3)[Fuc(a1-2)Gal(b1-3)[Fuc(a1-4)]GlcNAc(b1-2)Man(a1-3)]Man(b1-4)GlcNAc(b1-4)GlcNAc
Method in brief: as §1

[5] = target: Fuc(a1-2)Gal(b1-4)GlcNAc(b1-6)GalNAc
Method in brief: as §1

[6] = target: Fuc(a1-2)Gal3S(b1-4)GlcNAc
Method in brief: as §1

[7] = target: Fuc(a1-2)[Gal(a1-3)]Gal(b1-3)GalNAc(b1-3)Gal(a1-4)Gal(b1-4)Glc
Method in brief: as §1

[8] = target: Fuc(a1-2)[Gal(a1-3)]Gal(b1-3)GlcNAc
Method in brief: as §1

[9] = target: Fuc(a1-2)[Gal(a1-3)]Gal(b1-3)GlcNAc(b1-6)GalNAc
Method in brief: as §1

[10] = target: Fuc(a1-2)[Gal(a1-3)]Gal(b1-4)[Fuc(a1-3)]GlcNAc(b1-3)GalNAc
Method in brief: as §1

[11] = target: Fuc(a1-3)[Gal(b1-4)]GlcNAc(b1-2)Man(a1-3)[Fuc(a1-3)[Gal(b1-4)]GlcNAc(b1-2)Man(a1-6)]Man(b1-4)GlcNAc(b1-4)GlcNAc
Method in brief: as §1

[12] = target: Fuc(a1-3)[Gal(b1-4)]GlcNAc(b1-3)Gal(b1-4)[Fuc(a1-3)]GlcNAc
Method in brief: as §1

[13] = target: Fuc(a1-3)[Gal(b1-4)]GlcNAc(b1-6)GalNAc
Method in brief: as §1

[14] = target: Fuc(a1-3)[Gal(b1-4)]GlcNAc6S
Method in brief: as §1

[15] = target: Gal(a1-3)Gal(b1-3)GlcNAc(b1-6)GalNAc
Method in brief: as §1

[16] = target: Gal(a1-3)Gal(b1-4)GlcNAc(b1-2)Man(a1-3)[Gal(a1-3)Gal(b1-4)GlcNAc(b1-2)Man(a1-6)]Man(b1-4)GlcNAc(b1-4)GlcNAc
Method in brief: as §1

[17] = target: Gal(b1-3)GlcNAc(b1-2)Man(a1-3)[Gal(b1-3)GlcNAc(b1-2)Man(a1-6)]Man(b1-4)GlcNAc(b1-4)GlcNAc
Method in brief: as §1

[18] = target: Gal(b1-3)GlcNAc(b1-2)Man(a1-3)[Gal(b1-3)GlcNAc(b1-2)Man(a1-6)]Man(b1-4)GlcNAc(b1-4)[Fuc(a1-6)]GlcNAc
Method in brief: as §1

[19] = target: Gal(b1-3)GlcNAc(b1-3)Gal(b1-4)GlcNAc
Method in brief: as §1

[20] = target: Gal(b1-3)GlcNAc(b1-3)Gal(b1-4)GlcNAc(b1-2)Man(a1-3)[Gal(b1-3)GlcNAc(b1-3)Gal(b1-4)GlcNAc(b1-2)Man(a1-6)]Man(b1-4)GlcNAc(b1-4)GlcNAc
Method in brief: as §1

[21] = target: Gal(b1-3)GlcNAc(b1-6)Gal(b1-4)GlcNAc
Method in brief: as §1

[22] = target: Gal(b1-3)GlcNAc(b1-6)[Gal(b1-3)]GalNAc
Method in brief: as §1

[23] = target: Gal(b1-3)[Fuc(a1-4)]GlcNAc(b1-6)GalNAc
Method in brief: as §1

[24] = target: Gal(b1-4)GlcNAc(b1-3)Gal(b1-3)GalNAc
Method in brief: as §1

[25] = target: Gal(b1-4)GlcNAc(b1-3)Gal(b1-4)GlcNAc(b1-2)Man(a1-3)[Gal(b1-4)GlcNAc(b1-3)Gal(b1-4)GlcNAc(b1-2)Man(a1-6)]Man(b1-4)GlcNAc(b1-4)GlcNAc
Method in brief: as §1

[26] = target: Gal(b1-4)GlcNAc(b1-3)Gal(b1-4)GlcNAc(b1-2)Man(a1-3)[Gal(b1-4)GlcNAc(b1-3)Gal(b1-4)GlcNAc(b1-2)Man(a1-6)]Man(b1-4)GlcNAc(b1-4)[Fuc(a1-6)]GlcNAc
Method in brief: as §1

[27] = target: Gal(b1-4)GlcNAc(b1-3)Gal(b1-4)GlcNAc(b1-3)Gal(b1-4)GlcNAc(b1-2)Man(a1-3)[Gal(b1-4)GlcNAc(b1-3)Gal(b1-4)GlcNAc(b1-3)Gal(b1-4)GlcNAc(b1-2)Man(a1-6)]Man(b1-4)GlcNAc(b1-4)[Fuc(a1-6)]GlcNAc
Method in brief: as §1

[28] = target: Gal(b1-4)GlcNAc(b1-3)Gal(b1-4)GlcNAc(b1-3)Gal(b1-4)GlcNAc(b1-3)Gal(b1-4)GlcNAc(b1-3)Gal(b1-4)GlcNAc(b1-2)Man(a1-3)[Gal(b1-4)GlcNAc(b1-3)Gal(b1-4)GlcNAc(b1-3)Gal(b1-4)GlcNAc(b1-3)Gal(b1-4)GlcNAc(b1-3)Gal(b1-4)GlcNAc(b1-2)Man(a1-6)]Man(b1-4)GlcNAc(b1-4)GlcNAc
Method in brief: as §1

[29] = target: Gal(b1-4)GlcNAc(b1-3)Gal(b1-4)GlcNAc(b1-6)[Gal(b1-3)]GalNAc
Method in brief: as §1

[30] = target: Gal6S(b1-4)Glc
Method in brief: as §1

B1: PX9937B-bvu-524-33-524 (Bacteroides vulgatus) (protein)
chain: GTAYWKNPDQFTAFNTGLHALLREKSYNFFLLGEPRADIYGDNPIGGEASQGMERLPFNTINKENVGISNYGDMYKIINQINQMIAKTTETTILTEATQNYYLGEAYGMRAYLYFHLLRSWGDVVLYLDYTEGQNLDLSNITKGVSPATEVMEQIKKDIQASENAFGSDYSFKLGRHFWSAAATQMLKGEAYLWSGRQMNGGNSDYTIAKNAFENVKKADVGLVTSSFKDIFSFENKKNKEMIFTIHNGKDEYEMWGGYYRMRLIPAQDKMVKIYCDENGNSFVGTPDAQLNGLTQLQVRREFYFKGFRNNDTRWTTSLKAVYKKDAQGVVSYFGPITYKFQGTMLEGGSTRSFLDDFPIYRYADCLLQLAMAKVLLGEDPTEEINAVRERAYGSKYFNEHKAEIAYPNDNDPEFYTDNKWMKPDNAGALEAILKERLREFMFEGKRWYDIRLLGWDYVHQYSSAEQSRLLWPIDAGTLTNNSALKQTPGYE
glycan array binding signal (z-score) [1]: -0.232
glycan array binding signal (z-score) [2]: -0.284
glycan array binding signal (z-score) [3]: -0.457
glycan array binding signal (z-score) [4]: -0.154
glycan array binding signal (z-score) [5]: -0.136
glycan array binding signal (z-score) [6]: -0.476
glycan array binding signal (z-score) [7]: 0.046
glycan array binding signal (z-score) [8]: -0.275
glycan array binding signal (z-score) [9]: -0.124
glycan array binding signal (z-score) [10]: -0.416
glycan array binding signal (z-score) [11]: 1.23
glycan array binding signal (z-score) [12]: -0.277
glycan array binding signal (z-score) [13]: 2.69
glycan array binding signal (z-score) [14]: 0.219
glycan array binding signal (z-score) [15]: 6.13
glycan array binding signal (z-score) [16]: 2.91
glycan array binding signal (z-score) [17]: -0.057
glycan array binding signal (z-score) [18]: 0.088
glycan array binding signal (z-score) [19]: -0.228
glycan array binding signal (z-score) [20]: 12.8
glycan array binding signal (z-score) [21]: -0.085
glycan array binding signal (z-score) [22]: 7.68
glycan array binding signal (z-score) [23]: -0.019
glycan array binding signal (z-score) [24]: -0.08
glycan array binding signal (z-score) [25]: 2.05
glycan array binding signal (z-score) [26]: 1.48
glycan array binding signal (z-score) [27]: 2.54
glycan array binding signal (z-score) [28]: 8.61
glycan array binding signal (z-score) [29]: 3.08
glycan array binding signal (z-score) [30]: -0.101
